Assay [1] in a line: reducers of endogenous Her2 protein level, primary screen, SKBR3 breast tumor cells, AlphaScreen, ATP viability (AID 461).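 For Her2 level: lower value means less Her2 protein in the cells.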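 For viability: percent of carrier control wells set as 100% viability.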 Conditions: 18-24 h, measured here: SKBR3 viability, ATP luminescence, at 10 µM.
Assay [2] concerns the target Receptor tyrosine-protein kinase erbB-2 (Homo sapiens) (UniProt P04626). The assay is described as above. Conditions: 18-24 h, at 10 µM, stronger effect = lower value.
Assay [3] in a line: SK-BR-3 cell growth inhibitors, pilot screen, 24 h, human (AID 572;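 active = viability at or below 10% of carrier control in both of two separate runs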;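 note: compound exposure lasted between 18 and 24 h rather than exactly 24 h; 100% = carrier-treated control wells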). Conditions: SK-BR-3 viability, CellTiter-Glo luminescence, at 10 µM, stronger effect = lower value.
A short description of assay [4]: HUVEC growth inhibition – cell-based, human, primary screen (AID 575;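 active = viability at or below 30% in both replicate assays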;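 note: 100% = median of untreated cell wells with 0.1% DMSO on each plate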). Conditions: HUVEC proliferation, CellTiter-Glo luminescence, 72 h; at 10 µM; stronger effect = lower value.
Assay [5] in a line: growth inhibitors of H69AR lung tumor, primary screen, human, duplicate replicates (AID 580;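 active = viability at or under a set limit in both replicates, limit being median viability minus 3 SD, cut at about 48% in these data, passing the limit was not always enough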;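 note: 100% = mean luminescence of untreated wells and 0% = no signal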). Conditions: H69AR lung tumor cells viability, ATP luminescence, 72 h; at 10 µM; stronger effect = lower value.
Assay [6] in a line: reversal of MRP1-mediated doxorubicin resistance, pilot screen, H69AR cells, doxorubicin co-treatment (AID 601;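 active = viability loss from added drug above about 55%, and viability with drug at most 40%, in both replicates, limit read from the data, passing the limit was not always enough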). Conditions: CellTiter-Glo, 72 h, at 10 µM; for differential viability (reversal): stronger effect = higher value.
Assay [7] is described as follows: 384-well plate pilot, post-Golgi transport modulator project, inhibition of yeast transport mutant growth (AID 636; in the data active = inhibition above about 31%). Conditions: absorbance 615 nm, about 18 h, stronger effect = higher value.
A short description of assay [8]: growth suppression of yeast trafficking mutant, preliminary HTS, modulators of trafficking downstream of Golgi apparatus project, 1536-format plate, OD 615 nm (AID 637; in the data active = inhibition above about 30%). Conditions: yeast transport mutant growth, absorbance 615 nm, 18 h; stronger effect = higher value.
Assay [9] can be described thus: OD615 S. cerevisiae growth inhibition, permissive medium, pilot counter-assay, permissive growth control for S. cerevisiae lifespan shortening project (AID 705;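 active = growth inhibition above 25% in both replicates, a cutoff set 3 SD above the mean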). Conditions: OD615, 24 h, at 10 µM, stronger effect = higher value.
A short description of assay [10]: Restrictive medium S. cerevisiae growth inhibition, OD615, pilot screen of yeast lifespan reduction project, restrictive growth control (AID 706;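 active = growth inhibition above a set limit, 3 SD over mean compound inhibition, in both replicates, cut at about 43% in these data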;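 note: modified DeaD lifespan yeast strain shifted to restrictive glucose medium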). Conditions: OD615, 48 h, at 10 µM, stronger effect = higher value.
Assay [11] is described as follows: viability gain of MRP-1-high H69AR cells under doxorubicin, pilot screen, MRP-1 activator project, CellTiter-Glo, duplicate (AID 807;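 active = viability increase at or above a cutoff of the median across tested compounds plus 3 SD, cut at about 8.5% in these data, passing the limit was not always enough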;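 note: compound pretreatment 18-22 h then 72 h combined with doxorubicin; 0% = doxorubicin alone and 100% = vehicle without doxorubicin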). Conditions: H69AR viability with doxorubicin, CellTiter-Glo luminescence; at 10 µM; stronger effect = higher value.
Assay [12] can be described thus: growth suppression of beta-catenin knockout HCT116, pilot screen, human colon tumor cells (AID 823;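 active = cell viability at or below a set limit in both duplicate runs, the limit being the all-compound median minus 4 SD, cut at about 23% in these data, passing the limit was not always enough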;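 note: 0% = wells killed by 20 µM Hyamine and 100% = untreated DMSO cell wells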). Conditions: CellTiter-Glo, 60 h, at 10 µM, stronger effect = lower value.
Assay [13] is described as follows: growth suppression of PTEN-deleted HCT116, pilot screen, cell-based, HCT116 clonal line, CellTiter-Glo (AID 824;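 active = viability at or below 27.92% in each of two runs, the all-compound median minus 4 SD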;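 note: 0% = 20 µM Hyamine control and 100% = vehicle cell control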). Conditions: 60 h, at 10 µM, stronger effect = lower value.
Assay [14] can be described thus: inhibitors of the yeast RAM network, pilot screen, dse1pr::URA3 reporter, 5-FOA selection (AID 869;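 active = inhibition over a set limit, the all-compound mean plus 3 SD, in both replicate runs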;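 note: 0% = DMSO wells with no growth and 100% = 10 µM 1-NA-PP1 with full growth; RAM network block rescues cells from 5-FOA so hits raise OD615 growth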). Conditions: S. cerevisiae dse1pr::URA3 5-FOA growth, OD615, 2 d; at 10 µM; stronger effect = higher value; strain carries analog-sensitive mutant Cbk1 kinase.
Assay [15] is described as follows: RAM signaling pathway blockade in yeast – S. cerevisiae, Pdr1DBD-CYC8 efflux-inhibited sensitized strain, primary screen (AID 1298;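 active = RAM network inhibition above 8.4% in each of two replicates, 3 SD over the compound average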;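 note: 0% = DMSO untreated cells without growth and 100% = 10 µM 1-NA-PP1 full growth; higher means more yeast growth rescued from 5-FOA killing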). Conditions: S. cerevisiae cbk1-as DSE1-URA3 strain, 5-FOA growth OD615, 2 d; at 50 µM; stronger effect = higher value.
Setting [16] is: H69AR cells + 2 uM doxorubicin, measured here: viability with 2 uM doxorubicin, stronger effect = lower value.
[17] abbreviates: H69AR cells, compound alone cytotoxicity.

Inconclusive results are not listed. Activity calls are given as the source filed them.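 Rule for the calls, unless noted: active = Her2 level under about 52% in both replicate screens, with viability over 70% of control (limit read from the data); inconclusive = Her2 under the limit in one screen only, or viability under 70%; inactive = Her2 level above the set limit.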

Chain of Receptor tyrosine-protein kinase erbB-2 (Homo sapiens) (P04626 whole entry, looked up): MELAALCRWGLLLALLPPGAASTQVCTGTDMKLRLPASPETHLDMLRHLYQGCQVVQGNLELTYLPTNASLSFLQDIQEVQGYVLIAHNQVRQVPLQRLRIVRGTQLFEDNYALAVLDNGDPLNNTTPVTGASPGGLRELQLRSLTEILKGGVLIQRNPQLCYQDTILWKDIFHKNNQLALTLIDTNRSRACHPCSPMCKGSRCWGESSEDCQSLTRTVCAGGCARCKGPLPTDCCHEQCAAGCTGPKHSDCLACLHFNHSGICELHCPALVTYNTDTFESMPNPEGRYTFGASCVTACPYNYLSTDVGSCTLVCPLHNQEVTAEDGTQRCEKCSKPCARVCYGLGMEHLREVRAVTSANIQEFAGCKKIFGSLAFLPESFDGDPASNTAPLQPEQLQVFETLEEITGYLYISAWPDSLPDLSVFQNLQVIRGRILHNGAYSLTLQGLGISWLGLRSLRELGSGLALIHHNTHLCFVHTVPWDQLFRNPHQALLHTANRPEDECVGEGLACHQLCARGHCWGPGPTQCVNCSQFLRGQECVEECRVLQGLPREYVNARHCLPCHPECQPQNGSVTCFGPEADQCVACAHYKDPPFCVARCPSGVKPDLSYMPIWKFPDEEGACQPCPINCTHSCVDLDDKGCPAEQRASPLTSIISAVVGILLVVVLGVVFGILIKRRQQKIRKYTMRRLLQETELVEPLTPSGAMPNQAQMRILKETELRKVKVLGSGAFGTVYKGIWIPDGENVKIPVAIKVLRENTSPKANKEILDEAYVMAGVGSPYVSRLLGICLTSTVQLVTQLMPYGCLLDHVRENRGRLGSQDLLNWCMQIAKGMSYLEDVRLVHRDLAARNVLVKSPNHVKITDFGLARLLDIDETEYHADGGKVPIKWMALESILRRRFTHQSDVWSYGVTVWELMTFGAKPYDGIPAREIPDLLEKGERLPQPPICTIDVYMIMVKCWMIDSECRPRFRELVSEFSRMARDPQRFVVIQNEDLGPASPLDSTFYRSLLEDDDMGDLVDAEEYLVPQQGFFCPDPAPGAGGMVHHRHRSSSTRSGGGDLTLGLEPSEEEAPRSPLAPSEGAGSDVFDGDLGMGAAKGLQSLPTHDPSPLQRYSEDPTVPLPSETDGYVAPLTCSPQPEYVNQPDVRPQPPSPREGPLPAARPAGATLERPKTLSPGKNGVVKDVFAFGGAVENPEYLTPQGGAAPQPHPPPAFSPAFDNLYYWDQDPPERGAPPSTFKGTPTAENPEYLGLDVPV

Consider `COc1ccc(/C=N/O)cc1COc1ccc(NC(C)=O)cc1`, for which the viability in [1] was 115%; in [3], 115% (inactive); in assay [4], 102% (inactive); in assay [5], 103% (inactive); in assay [6] (setting [16]), 90.2%; in assay [6] (setting [17]), 103%. Moreover, the viability was 90.9% (inactive) in assay [12] and 93.4% (inactive) in [13]. Besides, in [2], the Her2 level was 98% (inactive). Further, the differential viability (reversal) in assay [6] (H69AR cells + 2 uM doxorubicin) was 13.2% (inactive). The results for the inhibition in assay [7], in assay [8] and in assay [14] were -4.32% (inactive), 1.9% (inactive) and 0.83% (inactive), respectively. Moreover, the growth inhibition was -5.25% (inactive) in assay [9] and -2.58% (inactive) in assay [10]. Besides, the viability increase in assay [11] is -0.85% (inactive). Further, the RAM network inhibition in [15] was 0.92% (inactive).
Consider `CCOC(=O)N1CCN(C(=O)c2c(-c3ccccc3)noc2C)CC1`, for which the viability in [1] was 78%; in assay [3], 78% (inactive); in [4], 96.6% (inactive); in assay [5], 95.2% (inactive); in assay [6] (setting [16]), 89.5%; in assay [6] (setting [17]) it was 95.2%. Moreover, the results for the viability in assay [12] and in assay [13] were 104% (inactive) and 87.6% (inactive), respectively. Also, the Her2 level in assay [2] is 104% (inactive). Also, in assay [6] (H69AR cells + 2 uM doxorubicin), the differential viability (reversal) was 5.67% (inactive). Moreover, the results for the inhibition in assay [7], in [8] and in [14] were -6.67% (inactive), -2.5% (inactive) and 3% (inactive), respectively. The growth inhibition in [9] is -9.5% (inactive); in assay [10], -0.595% (inactive). Further, the viability increase in [11] is -2.25% (inactive). In addition, the RAM network inhibition in assay [15] is 4.25% (inactive).
In the case of `CCOc1ccc(N2CC(C(=O)Nc3ccccc3OC)CC2=O)cc1` (stereo not given), the viability in assay [1] is 106%; in [3], 106% (inactive); in assay [4], 110% (inactive); in assay [5], 95.7% (inactive); in assay [6] (setting [16]), 86%; in assay [6] (setting [17]), 95.7%. In addition, the viability in [12] and in assay [13] was 102% (inactive) each time. Besides, in assay [2], the Her2 level was 98% (inactive). Moreover, the differential viability (reversal) in assay [6] (H69AR cells + 2 uM doxorubicin) was 9.71% (inactive). Also, the inhibition in assay [7] is -3.87% (inactive); in [8], -3% (inactive); in assay [14], 1.8% (inactive). Moreover, the growth inhibition in [9] was -7.43% (inactive); in [10], -1.77% (inactive). For the same molecule, the viability increase in assay [11] was -1.73% (inactive). Also, the RAM network inhibition in [15] is 0.63% (inactive).
In the case of `C=CCSc1nc2sc(C)c(C)c2c(=O)[nH]1`, the viability was 97.5% in [1]; 97.5% (inactive) in [3]; 83.3% (inactive) in assay [4]; 90.7% (inactive) in [5]; 80.8% in assay [6] (setting [16]); 90.7% in assay [6] (setting [17]). Moreover, the viability is 109% (inactive) in [12] and 89% (inactive) in assay [13]. Also, in assay [2], the Her2 level is 107% (inactive). Besides, the differential viability (reversal) in [6] (H69AR cells + 2 uM doxorubicin) was 9.9% (inactive). Moreover, the inhibition in [7] is -5.87% (inactive); in [8] it was -10.3% (inactive); in assay [14], 1.19% (inactive). The growth inhibition in assay [9] is -7.21% (inactive); in assay [10], -12.2% (inactive). Further, in [11], the viability increase was 0.97% (inactive). Further, in assay [15], the RAM network inhibition was 4.66% (inactive).
Take `O=C(NC1CCCCCC1)c1c(F)c(F)c(F)c(F)c1F`: the viability in assay [1] was 76.5%; in [3], 76.5% (inactive); in assay [4], 78.9% (inactive); in [5], 101% (inactive); in [6] (setting [16]) it was 85.2%; in assay [6] (setting [17]) it was 101%. Besides, the viability is 91.8% (inactive) in [12] and 93.5% (inactive) in assay [13]. In addition, the Her2 level in [2] was 92% (inactive). For the same molecule, the differential viability (reversal) in [6] (H69AR cells + 2 uM doxorubicin) was 15.7% (inactive). Also, the figures for the inhibition in [7], in [8] and in assay [14] were 0.26% (inactive), -8.67% (inactive) and 1.01% (inactive), respectively. In addition, the growth inhibition in assay [9] was 4.54% (inactive); in assay [10], 7.52% (inactive). In addition, the viability increase in assay [11] is -3.82% (inactive). In addition, the RAM network inhibition in assay [15] was -1.79% (inactive).
`COCCCN(C)C1CCN(C(=O)Nc2ccc(F)cc2)CC1`: the viability in assay [1] is 106%; in assay [3] it was 106% (inactive); in assay [4], 109% (inactive); in assay [5] it was 89% (inactive); in [6] (setting [16]), 94.4%; in assay [6] (setting [17]) it was 89%. In addition, the results for the viability in assay [12] and in [13] were 103% (inactive) and 105% (inactive), respectively. Moreover, the Her2 level in assay [2] was 124% (inactive). In addition, the differential viability (reversal) in [6] (H69AR cells + 2 uM doxorubicin) is -5.42% (inactive). The figures for the inhibition in assay [7], in [8] and in assay [14] were -3.47% (inactive), -1.5% (inactive) and 0.185% (inactive), respectively. Moreover, the values for the growth inhibition in assay [9] and in assay [10] were -6.78% (inactive) and 3.39% (inactive), respectively. In addition, the viability increase in assay [11] was 0.68% (inactive). In addition, the RAM network inhibition in assay [15] was 8.93% (inactive).
Regarding `CCOc1ccc(-c2cc(CCCC(=O)N3CCN(c4ccc(OC)cc4)CC3)no2)cc1`, the viability in assay [1] was 85%; in assay [3], 85% (inactive); in assay [4] it was 77.8% (inactive); in [5], 67.7% (inactive); in assay [6] (setting [16]), 70.2%; in [6] (setting [17]), 67.7%. Besides, the viability in assay [12] is 81.7% (inactive); in assay [13] it was 82.5% (inactive). The Her2 level in assay [2] was 104% (inactive). Further, in [6] (H69AR cells + 2 uM doxorubicin), the differential viability (reversal) is -2.52% (inactive). Besides, the results for the inhibition in assay [7], in [8] and in [14] were 4.1% (inactive), -2.67% (inactive) and 2.54% (inactive), respectively. Besides, the growth inhibition in assay [9] was 2.23% (inactive); in [10], 1.43% (inactive). The viability increase in assay [11] is -3.39% (inactive). Besides, the RAM network inhibition in [15] is 8.59% (inactive).
For `CCOc1ccc(NC(=O)CN(c2cc(C)cc(C)c2)S(=O)(=O)c2c(C)noc2C)cc1`, the viability in assay [1] was 94%; in assay [3] it was 94% (inactive); in [4] it was 85.2% (inactive); in assay [5], 74.7% (inactive); in [6] (setting [16]), 74.2%; in [6] (setting [17]) it was 74.7%. The viability was 102% (inactive) in [12] and 97.2% (inactive) in assay [13]. In addition, in assay [2], the Her2 level is 90.5% (inactive). For the same molecule, the differential viability (reversal) in assay [6] (H69AR cells + 2 uM doxorubicin) was 0.455% (inactive). Also, the inhibition is 1.67% (inactive) in assay [7], -1.83% (inactive) in [8] and 2.2% (inactive) in [14]. Also, the growth inhibition was -19.5% (inactive) in assay [9] and -16.8% (inactive) in assay [10]. Moreover, the viability increase in [11] is -3.54% (inactive). Also, the RAM network inhibition in assay [15] was 8.99% (inactive).
Turning to `COc1cccc(C2CC(c3ccc(F)cc3)Nc3nc(N)nn32)c1` (stereo not given), the viability in assay [1] is 100%; in assay [3], 100% (inactive); in assay [4] it was 99.9% (inactive); in [5], 103% (inactive); in assay [6] (setting [16]), 99.9%; in assay [6] (setting [17]), 103%. The viability in assay [12] is 102% (inactive); in assay [13] it was 95.5% (inactive). Also, in [2], the Her2 level was 106% (inactive). In assay [6] (H69AR cells + 2 uM doxorubicin), the differential viability (reversal) is 3.04% (inactive). In addition, the inhibition in assay [7] was -2.67% (inactive); in [8], 14.9% (inactive); in assay [14], 0.725% (inactive). Also, the growth inhibition was -3.78% (inactive) in assay [9] and 4.35% (inactive) in assay [10]. Further, the viability increase in assay [11] was -0.39% (inactive). Moreover, the RAM network inhibition in [15] is 5.03% (inactive).
In the case of `CC(=O)c1ccc(OCC(O)CN2CCN(Cc3ccc4c(c3)OCO4)CC2)cc1` (stereo not given), the viability is 102% in assay [1]; 102% (inactive) in assay [3]; 101% (inactive) in [4]; 88.7% (inactive) in assay [5]; 90.8% in assay [6] (setting [16]); 88.7% in assay [6] (setting [17]). Also, the figures for the viability in [12] and in assay [13] were 102% (inactive) and 92.4% (inactive), respectively. Moreover, the Her2 level in [2] is 102% (inactive). For the same molecule, the differential viability (reversal) in [6] (H69AR cells + 2 uM doxorubicin) is -2.19% (inactive). The inhibition in assay [7] was -6.13% (inactive); in assay [8] it was 2.5% (inactive); in assay [14] it was 1.67% (inactive). Also, the growth inhibition in [9] was -5.95% (inactive); in assay [10], -5.68% (inactive). Also, in [11], the viability increase is -0.65% (inactive). Besides, in assay [15], the RAM network inhibition is 1.31% (inactive).
